The record followed here is PubChem BioAssay.

Test [1] in a line: compounds binding Alexa647 anti-His antibody – biochemical, small-molecule microarray, 635 nm fluorescence, artefact control for SMM control protein annotation, primary screen (AID 1128).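 Note: score merges feature fluorescence with signal-to-noise for each printed compound spot.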 The note with it: higher = more signal.
Test [2] relates to Human papillomavirus type 1a E7 protein (residues 1-88). Put plainly: HPV1a E7 small-molecule binders, primary screen, biochemical, small-molecule microarray, residues 1-88, 635 nm (AID 1129). The note with it: small-molecule microarray binding, fluorescence 635 nm; higher = more signal.
For test [3], the target named is Focal adhesion kinase 1 (Homo sapiens) (UniProt Q05397). Briefly: PTK2 protein binding on printed compound slides – biochemical, small-molecule microarray, 635/667 nm fluorescence, BSA, DTT, primary screen (AID 1130).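 Note: composite of spot emission at 667 nm and signal to noise over triplicate slides.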 The note with it: 635 nm fluorescence, higher = more signal.
Sequence of Focal adhesion kinase 1 (Homo sapiens) (Q05397 whole entry, looked up): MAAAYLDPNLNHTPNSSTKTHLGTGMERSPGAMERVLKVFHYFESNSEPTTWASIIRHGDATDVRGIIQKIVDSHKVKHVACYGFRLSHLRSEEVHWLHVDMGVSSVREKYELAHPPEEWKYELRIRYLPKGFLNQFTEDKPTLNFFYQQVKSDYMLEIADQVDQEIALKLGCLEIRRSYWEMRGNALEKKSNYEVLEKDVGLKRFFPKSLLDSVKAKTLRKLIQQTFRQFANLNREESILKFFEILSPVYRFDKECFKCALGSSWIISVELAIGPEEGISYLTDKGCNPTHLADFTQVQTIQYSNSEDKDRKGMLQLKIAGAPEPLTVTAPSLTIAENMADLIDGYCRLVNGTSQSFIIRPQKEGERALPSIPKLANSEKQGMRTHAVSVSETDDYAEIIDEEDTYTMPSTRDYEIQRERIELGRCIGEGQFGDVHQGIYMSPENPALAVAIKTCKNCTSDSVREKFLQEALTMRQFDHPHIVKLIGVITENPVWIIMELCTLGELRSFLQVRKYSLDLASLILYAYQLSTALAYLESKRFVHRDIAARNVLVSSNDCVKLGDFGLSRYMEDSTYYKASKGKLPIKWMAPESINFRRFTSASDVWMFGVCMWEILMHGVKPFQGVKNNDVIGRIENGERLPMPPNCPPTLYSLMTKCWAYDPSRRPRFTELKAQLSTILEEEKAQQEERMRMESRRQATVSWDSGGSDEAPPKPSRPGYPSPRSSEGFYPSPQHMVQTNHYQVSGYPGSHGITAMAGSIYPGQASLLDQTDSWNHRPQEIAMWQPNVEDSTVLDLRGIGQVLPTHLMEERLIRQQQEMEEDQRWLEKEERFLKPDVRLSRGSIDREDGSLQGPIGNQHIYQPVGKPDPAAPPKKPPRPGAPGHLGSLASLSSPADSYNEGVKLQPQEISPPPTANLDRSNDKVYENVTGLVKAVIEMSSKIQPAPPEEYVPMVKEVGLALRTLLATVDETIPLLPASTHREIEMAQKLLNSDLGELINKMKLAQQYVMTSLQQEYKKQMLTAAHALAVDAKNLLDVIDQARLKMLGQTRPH
In test [4] the test system is Fibrinogen (Alexa647-labelled). Put plainly: Alexa647-fibrinogen binding to printed small molecules – biochemical, small-molecule microarray, 635/667 nm fluorescence, artefact control for SMM control-protein annotation, profiling panel (AID 1131).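 Note: z-score merges 667 nm fluorescence with per-spot signal-to-noise over triplicate slides.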 The note with it: fibrinogen-A647 binding fluorescence, higher = more signal.
In test [5] the target is Follistatin (Homo sapiens) (UniProt P19883). Briefly: FST protein binding to printed compounds – biochemical, small-molecule microarray, 635/667 nm fluorescence, primary screen (AID 1132). The note with it: 635 nm fluorescence, higher = more signal.
Sequence of Follistatin (Homo sapiens) (P19883 whole entry, looked up): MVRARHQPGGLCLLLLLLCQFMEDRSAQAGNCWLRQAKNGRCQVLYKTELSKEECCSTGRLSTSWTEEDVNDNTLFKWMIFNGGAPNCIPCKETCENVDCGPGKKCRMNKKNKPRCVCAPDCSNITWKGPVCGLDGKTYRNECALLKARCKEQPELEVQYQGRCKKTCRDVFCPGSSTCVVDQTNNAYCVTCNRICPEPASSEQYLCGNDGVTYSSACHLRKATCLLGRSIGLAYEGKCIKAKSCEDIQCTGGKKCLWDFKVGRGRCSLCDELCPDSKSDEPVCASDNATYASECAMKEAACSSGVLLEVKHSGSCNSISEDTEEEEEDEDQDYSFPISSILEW
Test [6] addresses Fibroblast growth factor 2 (Homo sapiens) (UniProt P09038). Put plainly: basic fibroblast growth factor binding to printed compounds – biochemical, small-molecule microarray, 635/667 nm fluorescence, primary screen (AID 1133). The note with it: FGF2, fluorescence 635/667, higher = more signal.
The nature of test [7]: JC-1 mitochondrial potential readout, lung cancer cells – cell-based, A549, JC-1 fluorescence, basal, 24 h, 100 nL, profiling panel (AID 1138).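 Note: A549 lung adenocarcinoma cells under basal conditions with no added stimulus; test concentration not given here.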 The note with it: higher = more signal.
Test [8] concerns Lefty1. Put plainly: Lefty1 protein binding to printed compounds – biochemical, small-molecule microarray, 635/667 nm fluorescence, primary screen (AID 1139). To be noted: fluorescence 635/667, higher = more signal.
Test [9] relates to wheat germ agglutinin (Triticum aestivum), Alexa647-labelled. Briefly: Alexa647-WGA lectin binding to printed small molecules – biochemical, small-molecule microarray, 635/667 nm fluorescence, artefact control for SMM control-protein annotation, profiling panel (AID 1140).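 Note: score merges 667 nm feature emission with signal to noise over triplicate slides.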 The note with it: WGA-A647 binding, 635 nm fluorescence, higher = more signal.
In test [10] the target is Luciferin 4-monooxygenase (Photinus pyralis) (UniProt P08659). Put plainly: inhibition of purified Photinus pyralis luciferase – biochemical, luminescence, purified enzyme, 2006 set, primary screen (AID 1141).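 Note: cell-free assay with purified firefly luciferase at 100 ng per well in PBS; test concentration not given here.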 The note with it: purified firefly luciferase, SteadyGlo luminescence, 30 min; higher = more signal, called active from +8 up or from −8 down.
Sequence of Luciferin 4-monooxygenase (Photinus pyralis) (P08659 whole entry, looked up): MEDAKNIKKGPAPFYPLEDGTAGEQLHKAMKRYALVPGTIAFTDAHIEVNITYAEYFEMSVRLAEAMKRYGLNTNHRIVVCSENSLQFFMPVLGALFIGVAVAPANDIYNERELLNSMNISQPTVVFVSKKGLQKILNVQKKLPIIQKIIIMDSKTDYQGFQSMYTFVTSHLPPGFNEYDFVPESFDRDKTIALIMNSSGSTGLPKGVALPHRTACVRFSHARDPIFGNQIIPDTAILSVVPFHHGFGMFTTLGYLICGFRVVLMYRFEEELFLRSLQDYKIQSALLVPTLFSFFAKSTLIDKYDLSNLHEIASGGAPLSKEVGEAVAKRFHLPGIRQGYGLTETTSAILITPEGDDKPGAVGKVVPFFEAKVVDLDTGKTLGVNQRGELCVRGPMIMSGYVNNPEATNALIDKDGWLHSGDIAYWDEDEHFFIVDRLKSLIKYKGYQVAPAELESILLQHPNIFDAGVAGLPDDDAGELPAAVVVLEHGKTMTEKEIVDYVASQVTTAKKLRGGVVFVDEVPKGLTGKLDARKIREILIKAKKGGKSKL
The test system of test [11] is Wnt5a (protein binding on small-molecule microarray). Put plainly: small molecules binding Wnt5a protein – biophysical, small-molecule microarray, 635/667 nm fluorescence, primary screen (AID 1142).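 Note: fluorescence read at 667 nm with signal to noise per printed feature.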 To be noted: 635 nm fluorescence, higher = more signal.
The nature of test [12]: ATP-based viability of Huh7 replicon cells – cell-based, CellTiter-Glo luminescence, basal, 48 h, cytotoxicity control for HCV replication inhibitor project, primary screen (AID 1143).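 Note: Huh7 hepatoma cells carrying a hepatitis C replication reporter with no stimulus; test concentration not given here.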 To be noted: higher = more signal, called active from +8 up or from −8 down. On the technique in general: A replicon is a self-replicating genome or part of one, used to study replication in cells.

Test [13] can be described thus: Pseudomonas biofilm growth suppression – PAO1 strain, BacTiter-Glo luminescence, LB-PBS, primary screen (AID 1144). To be noted: P. aeruginosa PAO1 biofilm, 12 h, higher = more signal.
A short description of test [14]: basal CRE-LacZ reporter activity in PC12 – cell-based, unstimulated, primary screen (AID 1145). The note with it: no forskolin, luminescence, 4.5 h, higher = more signal, called active from +8 up or from −8 down.
The nature of test [15]: forskolin-driven CRE-LacZ activity in PC12 – cell-based, CRE-LacZ reporter, forskolin-stimulated, primary screen (AID 1146).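 Note: PC12 cells with 6xCRE LacZ reporter stimulated by forskolin 10 µM; beta-galactosidase reporter signal reflecting CREB driven transcription.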 The note with it: luminescence, 4.5 h, higher = more signal, called active from +8 up or from −8 down.
Test [16] has as its target Streptavidin (Streptomyces avidinii) (UniProt P22629). Put plainly: compounds binding control protein streptavidin – biophysical, small-molecule microarray, 635/667 nm fluorescence, artefact control for SMM compound annotation, primary screen (AID 1147).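 Note: signal reflects streptavidin binding to arrayed compounds as a control protein.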 To be noted: higher = more signal.
A short description of test [17]: probe aInhba binding on compound microarray – biochemical, small-molecule microarray, 635/667 nm fluorescence, primary screen (AID 1148).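 Note: score merges 667nm spot fluorescence with signal-to-noise for antibody binding to printed compounds.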 The note with it: higher = more signal.
Test [18] concerns the target Torsin-1A (Homo sapiens) (UniProt O14656). Put plainly: TOR1A wild-type binding on microarray – cell lysate, small-molecule microarray, lysate, 635/667 nm, primary screen (AID 1149). To be noted: COS7 hTOR1A-WT lysate, 635 nm fluorescence, higher = more signal.
For test [19] the target is unchanged. Put plainly: torsin A mutant lysate binding on microarrays – cell lysate, small-molecule microarray, COS7 lysate, 635/667 nm fluorescence, primary screen (AID 1150).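 Note: score pools 667 nm emission and signal to noise measuring lysate protein binding.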 To be noted: COS7 hTOR1A mutant lysate, 635 nm fluorescence, higher = more signal.
Test [20] deals with Sonic hedgehog protein (Shh). Briefly: Sonic hedgehog microarray binding compounds – biochemical, small-molecule microarray, 635/667 nm fluorescence, primary screen (AID 1151).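 Note: Shh protein binding to compounds spotted on small-molecule microarray slides; score combines spot fluorescence intensity with signal-to-noise across triplicate slides.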 To be noted: 635 nm fluorescence, higher = more signal.

Each structure is given as a SMILES string. Activity calls are given as the source filed them. Unless noted, the rule behind the calls is not given here.

Sequence of Torsin-1A (Homo sapiens) (O14656 whole entry, looked up): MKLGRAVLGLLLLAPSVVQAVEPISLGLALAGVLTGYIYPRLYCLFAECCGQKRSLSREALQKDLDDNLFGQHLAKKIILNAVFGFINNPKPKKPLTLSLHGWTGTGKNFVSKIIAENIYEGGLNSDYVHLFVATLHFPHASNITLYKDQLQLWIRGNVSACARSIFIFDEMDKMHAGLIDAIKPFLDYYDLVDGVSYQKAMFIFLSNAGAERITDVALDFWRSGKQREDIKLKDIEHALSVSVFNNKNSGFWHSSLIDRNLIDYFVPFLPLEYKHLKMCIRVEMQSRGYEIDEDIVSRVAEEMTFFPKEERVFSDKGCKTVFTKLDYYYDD
Sequence of Fibroblast growth factor 2 (Homo sapiens) (P09038 whole entry, looked up): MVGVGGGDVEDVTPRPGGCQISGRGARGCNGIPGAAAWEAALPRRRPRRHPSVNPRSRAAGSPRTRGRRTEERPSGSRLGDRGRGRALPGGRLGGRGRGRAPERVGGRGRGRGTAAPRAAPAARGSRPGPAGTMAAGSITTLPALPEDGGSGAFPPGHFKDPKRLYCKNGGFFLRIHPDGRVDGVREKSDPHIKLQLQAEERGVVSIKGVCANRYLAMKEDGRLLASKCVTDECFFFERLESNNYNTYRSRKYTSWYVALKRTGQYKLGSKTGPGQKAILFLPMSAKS
Sequence of Streptavidin (Streptomyces avidinii) (P22629 whole entry, looked up): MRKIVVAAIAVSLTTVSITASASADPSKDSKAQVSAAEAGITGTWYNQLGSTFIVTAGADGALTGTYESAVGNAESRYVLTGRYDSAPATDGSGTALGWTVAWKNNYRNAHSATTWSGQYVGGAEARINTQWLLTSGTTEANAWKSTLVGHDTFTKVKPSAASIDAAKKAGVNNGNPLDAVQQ

`C=C(COC)C(=O)CC[C@H](OC(C)=O)c1ccccc1OCCO`: the composite z-score is 0.342 in test [1]; -0.538 in test [2]; 0.253 in [3]; -0.674 in test [4]; 1.26 in test [5]; 1.73 in test [6]. Besides, the composite z-score in test [8] was 1.13; in test [9] it was -0.368; in [11] it was 0.0375; in test [16], -0.955; in test [17] it was 0.858; in [18], 2.34. Besides, the composite z-score in test [19] worked out at 0.851; in [20], 1.8. For the same molecule, the z-score in test [7] was 0.0429; in test [10], -1.61 (inactive); in test [12], -4.1 (inactive); in [13], -0.0151 (inactive); in test [14], 6.35 (inactive); in [15], 4.62 (inactive).

In the case of `CCCCCN1CC=CC23O[C@@H]4/C=C\CCCOC(=O)C4[C@H]2C(=O)N(CCO)[C@@H]3C1=O` (stereo not given in full), the composite z-score was 2.49 in [1]; 0.87 in test [2]; 1.15 in [3]; -0.728 in test [4]; -0.274 in [5]; -0.0388 in test [6]. Also, the composite z-score is 0.126 in test [8]; 0.759 in test [9]; -0.243 in test [11]; -0.666 in test [16]; -0.183 in test [17]; 0.642 in test [18]. The values for the composite z-score in test [19] and in [20] were 1.58 and 0.0256, respectively. Further, the z-score in test [7] was -0.953; in [10] it was -2.06 (inactive); in test [12], -2.03 (inactive); in test [13] it was -2.97 (inactive); in test [14], -1.98 (inactive); in test [15] it was -0.508 (inactive).

Turning to `COC(=O)C(CC#Cc1ccc2c(c1)[C@]1(C(=O)N2)[C@H](C(=O)N2CCN(c3ncccn3)CC2)[C@H]2C(=O)O[C@H](c3ccccc3)[C@H](c3ccccc3)N2[C@@H]1c1ccc(O)cc1)C(=O)OC`, the composite z-score in test [1] worked out at 1.19; in test [2] it was 1.25; in test [3] it was 0.904; in test [4] it was 0.951; in test [5], 1.43; in [6] it was 1.57. In addition, the composite z-score in [8] stood at 1.03; in test [9], 1.36; in [11] it was 0.923; in test [16], 2.27; in test [17], 1.39; in test [18], 0.662. The results for the composite z-score in test [19] and in test [20] were 1.12 and 1.04, respectively. Further, the z-score was -0.877 in test [7]; -0.178 (inactive) in test [10]; -3.7 (inactive) in test [12]; -0.58 (inactive) in [13]; -0.0515 (inactive) in test [14]; 0.0989 (inactive) in test [15].

For the molecule `C=C(CCCC)/C(=C/C[C@@H](OC(C)=O)c1cccc(OCCO)c1)c1cc(C(=O)OC)ccc1OC`, the composite z-score in [1] came out at 0.57; in test [2] it was 0.0538; in test [3], 0.0738; in [4] it was 0.249; in [5], 0.705; in test [6] it was 0.0923. The composite z-score in [8] is 1.08; in test [9], 0.617; in test [11], -0.257; in test [16], -0.697; in [17], -0.0645; in test [18], 0.146. The composite z-score in test [19] is -0.558; in test [20], 1.48. Besides, the z-score is 1.63 in [7]; -0.132 (inactive) in test [10]; -0.917 (inactive) in test [12]; 0.198 (inactive) in test [13]; 4.5 (inactive) in test [14]; 1.48 (inactive) in [15].

For `CC(C)C[C@@H]1NC(=O)[C@@H]2C[C@H](C(=O)NCCCCCNC(=O)CS)[C@H](c3ccc(O)cc3)N2C1=O`, the composite z-score in test [1] was 2.52; in test [2], -0.0315; in [3] it was 0.322; in test [4], 0.0178; in [5], 0.815; in [6] it was 1.24. Further, the composite z-score in [8] was 0.627; in test [9] it was 0.263; in test [11] it was -0.025; in test [16] it was -0.799; in test [17], -0.045; in test [18], 1.87. Further, the composite z-score in test [19] is 2.08; in test [20] it was 1.99. For the same molecule, the z-score in test [7] is -0.976; in test [10], 0.448 (inactive); in test [12] it was -4.33 (inactive); in test [13], -0.455 (inactive); in [14], -0.809 (inactive); in [15] it was -0.661 (inactive).
